KB-V1 MDR tox = qHTS assay for MDR1-selective chemotherapeutics: Primary screen using the drug-selected MDR subline cells KB-V1. KB-V1 MDR cells viability, CellTiter-Glo, 72 h. Potency, µM (doses to about 46.1 µM), usual class: cytotoxic. 3.4% of 400,000 active. AID 1347076, 2019; note: nearly all actives have a fitted effect of over 60% in size
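Following 72 h at 37 degrees C with compound, KB-V1 cell viability was read by CellTiter-Glo luminescence, medium being phenol-red-free DMEM plus 10% FBS; concentration-response parameters came from normalized, curve-fitted qHTS data.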
Giardia kill = Small Molecules that selectively kill Giardia lamblia: qHTS | Giardia lamblia trophozoite viability | activity change, % at 7.66 µM, hits read low | 0.15% of 340,000 active | AID 540267, 2011; in the data active = activity change below about -80%; inconclusive = between about -30% and that limit;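 note: parasites exposed to compound for two days anaerobically before the ATP read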
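Luminescent ATP signal served as the viability read-out, measured 15-30 min after adding ATP detection reagent to trophozoites that had been incubated with compounds for 48 hrs at 37 deg C anaerobically at 100 cells/well.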
A549 tox = Nrf2 qHTS screen for inhibitors: counterscreen for cytotoxicity | A549 ARE-Fluc cells, CellTiter-Fluor viability, 18-24 h | Potency, µM (top dose mostly 46 µM), most hits filed as inhibitors | 0.16% of 390,000 active
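A549 ARE_Fluc cells in 5% FBS OPTI-MEM were exposed to compounds in concentration-response for 18-24 h at 37 deg C. Viability was read by CellTiter-Fluor fluorescence (Ex 405/Em 525) after 30 min, before the luciferase read.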
PI4K2A block = qHTS for small molecular inhibitors of PI4K2A. activity change, negative = inhibition, % at 76.9 µM. 0.13% of 420,000 active. purified PI4K2A, ADP-Glo luminescence, 1 h; active compounds read low. Phosphatidylinositol 4-kinase type 2-alpha (Homo sapiens), Q9BTU6. AID 1346378, 2018; in the data active = activity change below about -50%; inconclusive = mostly about -30% to -49%
Target sequence (Q9BTU6 whole entry, looked up): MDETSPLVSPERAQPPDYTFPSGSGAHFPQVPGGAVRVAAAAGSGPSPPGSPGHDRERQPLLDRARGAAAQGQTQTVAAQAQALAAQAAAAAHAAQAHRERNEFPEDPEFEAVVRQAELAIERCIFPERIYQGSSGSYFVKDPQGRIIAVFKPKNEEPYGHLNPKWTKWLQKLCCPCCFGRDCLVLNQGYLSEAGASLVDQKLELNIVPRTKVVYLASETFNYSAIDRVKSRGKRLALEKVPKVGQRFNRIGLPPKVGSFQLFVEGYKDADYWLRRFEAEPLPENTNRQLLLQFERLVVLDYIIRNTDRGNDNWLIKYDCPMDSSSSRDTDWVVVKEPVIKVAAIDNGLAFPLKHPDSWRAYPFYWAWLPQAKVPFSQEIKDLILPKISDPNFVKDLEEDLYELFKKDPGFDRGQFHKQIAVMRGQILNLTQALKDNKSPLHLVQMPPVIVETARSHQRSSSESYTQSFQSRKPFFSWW
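In this quantitative HTS, ADP production by PI4K2A was quantified luminescently after 1 h at ambient temperature; 100 microM adenosine served as plate-quality control.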
KB-3-1 cytotox = qHTS assay for MDR1-selective chemotherapeutics: Primary screen using the parental adenocarcinoma cell KB-3-1; AID 1347075, 2019; Potency, µM (top dose mostly 46.1 µM), most hits filed as cytotoxic; 1.4% of 400,000 active; KB-3-1 viability, CellTiter-Glo ATP luminescence, 72 h; note: nearly all actives have a fitted effect of over 60% in size
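Here the drug-naive KB-3-1 line serves as comparator for MDR sub-line selectivity; cells received compound titrations, 72 h at 37 °C, then CellTiter-Glo readout.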
Nrf2 block = Nrf2 qHTS screen for inhibitors | Potency, µM (titrated, usually from 46 µM), actives largely listed as inhibitors | 2.1% of 360,000 active | A549 ARE-Fluc reporter, luciferase luminescence, 18-24 h | AID 504444, 2011; note: nearly all actives have a fitted effect of over 60% in size
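A549 ARE_Fluc cells (5000/well, 5% FBS OPTI-MEM) pre-incubated 2 h, then treated with compounds 18-24 h at 37C/5% CO2 in concentration-response. CellTiter-Fluor viability read first; BugLite luciferase luminescence after 15 min at room temperature gives Nrf2 activity.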
A number is an active result; . = inactive; ? = inconclusive; / = no result given. The list is not random: actives were taken first. Their share in the collection is about 5.7%. Unless noted, calls come from the whole dose curve; as a rule, active = well fitted curve in the direction sought with a large enough effect; inconclusive = small, poorly fitted or top-dose-only effect, or another doubt; inactive = no such curve, though single readings can be large; an effect the other way counts as inactive or inconclusive.

SMILES	KB-V1 MDR tox	Giardia kill	A549 tox	PI4K2A block	KB-3-1 cytotox	Nrf2 block
Cc1ccccc1CN1CCc2c(OCC(=O)N3CCCc4ccccc43)cccc2C1=O	?	.	.	.	20.6µM	?
Cc1cc(N2CCOCC2)nc(N2CCOCC2)c1C#N	7.3µM	/	/	.	?	/
CC1CCCCC1NC(=O)CN1CCN(S(=O)(=O)c2ccc(Br)s2)CC1 (configuration not stated)	9.2µM	.	.	.	?	?
CCCC(=O)Nc1nc2ccc(NC(=O)c3ccccc3F)cc2s1	1.8µM	.	.	.	2.1µM	?
N#Cc1ccc(NC2c3ccccc3CC2O)cc1 (configuration not stated)	18µM	.	.	.	?	.
O=C(Nc1ccccc1)N1CCSc2cc(Cl)ccc21	.	.	.	.	.	.
O=C1NC2CCCCN2C12CCN(CCCN1c3ccccc3CCc3ccc(Cl)cc31)CC2 (configuration not stated)	/	/	/	.	/	/
COc1cc(OC)cc(-c2nnc3n2N=C(c2cc(OC)ccc2OC)CS3)c1	/	/	.	/	/	.
Cc1cc(C)nc(N/C=C(\C#N)C(=O)c2cccc(CSc3ccccc3)c2)n1	.	/	/	/	.	/
COc1ccc(S(=O)(=O)N2CN(Cc3ccco3)c3nc4ccccc4nc32)cc1	5.8µM	.	.	.	.	/
Cc1ccc(NC(=O)CN(C)S(=O)(=O)c2cccc3nsnc23)cc1C	.	.	.	.	.	.
CSC1=NC(C(Cl)(Cl)Cl)N=C(c2ccc(C)cc2)N1 (configuration not stated)	1.3µM	.	?	.	1µM	.
CCOC(=O)CC/C(=N\NC(N)=O)c1ccc(OC)c(Cl)c1	8.2µM	.	.	.	.	.
CCN(CC(=O)Nc1c(F)cccc1F)C(=O)c1ccc(N2CCCCC2)c([N+](=O)[O-])c1	?	.	.	.	.	16.4µM
CN1C(=O)C2(OCC(COc3ccc(Cl)cc3)O2)c2ccccc21 (configuration not stated)	?	.	.	.	.	18.4µM
C[n+]1ccc(/C=C/c2ccc(Br)cc2)cc1	.	.	?	.	?	7.3µM
Cc1cc(C)nc(Nc2n[nH]c(-c3ccc(N)cc3)n2)n1	.	.	.	.	.	?
COc1cc(/C=C/c2ccc3ccccc3n2)cc(OC)c1OC	?	/	/	/	2.59µM	/
O=C(CN1CCN(C(c2ccccc2)c2ccccc2)CC1)NC(=O)NCc1ccco1	2.3µM	.	.	.	.	.
COc1ccc(N2CCN(C(=O)c3ccc(Oc4ccc(C(F)(F)F)cn4)cc3)CC2)cc1	?	.	.	.	?	?
COc1ccc(-c2cc(C(F)(F)F)n3nc(C(=O)NCC45CC6CC(CC(C6)C4)C5)cc3n2)cc1	.	/	.	.	?	15µM
COc1cccc(N(C)C(=O)[C@@H](C)[C@@H](O)c2ccc(C(C)=O)cc2)c1	/	/	/	.	/	/
COc1cc(C#Cc2c(-c3cncn3C)n(C)c3ccc(-c4ccc(OC)nc4)cc23)cc(OC)c1	?	.	.	.	?	.
Cc1cc(NC(=O)COC(=O)C(Nc2ccc(C(F)(F)F)cc2Cl)C(C)C)no1 (configuration not stated)	.	.	23µM	.	.	23µM
FC(F)Sc1ccc(-n2cc(-c3ccc(Cl)cc3)[n+]3c2CCC3)cc1	.	.	.	.	18.4µM	.
SMILES	KB-V1 MDR tox	Giardia kill	A549 tox	PI4K2A block	KB-3-1 cytotox	Nrf2 block
O=C1CCCC1C(=O)Nc1ccc2ccccc2c1 (configuration not stated)	.	?	.	.	.	.
Cc1sc2ncnc(NCc3ccccc3)c2c1C	?	.	.	.	23µM	?
Cc1ccccc1OCCn1cc(/C(N)=N/O)c2ccccc21	?	.	.	.	.	23µM
COc1ccccc1CCNC(=O)c1ccc(-c2nc(CSc3ccc(C)cc3)c(C)o2)cc1	.	/	.	.	.	?
Cc1cc(Nc2ccccc2Cl)nc(-c2ccccc2O)n1	.	.	.	.	.	.
CCn1cc(C(=O)NCC(OC)OC)c(=O)c2cc(S(=O)(=O)N3CCC(C)CC3)ccc21	.	.	.	.	13µM	?
Cc1cccc2cc(CN(CC3CCCO3)C(=S)Nc3ccccc3)c(=O)[nH]c12 (configuration not stated)	3.7µM	.	.	.	.	.
CC(C)(C)NC(=O)C(c1c[nH]c2ccccc12)N(C(=O)Cn1nnc(-c2ccc(Cl)cc2)n1)c1ccccc1F (configuration not stated)	.	.	.	.	.	?
COc1ccc(Br)cc1CN(C)CC(=O)Nc1cc(Cl)ccc1Cl	7.31µM	.	.	.	.	.
CCCN1C=CC(=C2C(=O)c3ccccc3C2=O)C=C1	2.9µM	-97	.	-54	?	3.3µM
O=C(NCC1CCCO1)C(=O)NCC(c1ccco1)N1CCN(c2ccccc2)CC1 (configuration not stated)	21µM	.	.	.	.	.
Brc1ccc(Cn2c(-c3cncs3)nc3ccccc32)cc1	16µM	.	.	.	.	.
Cc1ccc(S(=O)(=O)N(CC(=O)NCc2ccncc2)Cc2ccccc2F)cc1	?	.	.	.	.	?
CC(C)C(=O)N[C@H]1[C@H](O)CCC[C@@]12C(=O)N(Cc1ccccc1)c1ccccc12	/	/	/	.	/	/
COc1ccccc1NC(=O)CN(c1ccccc1)S(=O)(=O)c1ccccc1	?	.	.	.	.	.
CC(=O)Nc1sc2c(c1-c1nc(-c3ccccc3)cs1)CCN(C(C)C)C2	/	/	/	.	/	/
COC(=O)[C@]12C[C@H](CC(=O)NCc3ccc(OC)c(OC)c3)C(=O)N(Cc3ccc(Cl)cc3Cl)C1=C[C@H](COCc1ccccc1)O[C@@H]2C	/	/	/	.	/	/
Cc1ccc(-c2cc(C3C4C=CCC(C)C4C(=O)N3Cc3ccccc3)ccc2F)cc1 (configuration not stated)	/	.	.	/	/	?
COC(=O)c1ccc(Cn2cnc3c(cnn3-c3ccc(C)c(C)c3)c2=O)o1	?	.	.	.	.	23µM
O=C(Cn1ncc(Cl)c(Cl)c1=O)c1ccc2c(c1)OCCO2	21µM	.	.	.	?	?
Cc1ccc2c(c1)c1ncnc(N3CCOCC3)c1n2C	23µM	.	.	.	.	.
O=S1(=O)c2ccc(Br)cc2OC[C@@H](c2ccccc2)N1Cc1cn(CCC2OCCCO2)nn1	/	/	/	.	/	/

Assay outcomes: PubChem, National Center for Advancing Translational Sciences (NCATS)
